# An excerpt weighted towards active compounds, which were near 18% of everything screened.
# TGFb SMAD3 inh = qHTS for Inhibitors of TGF-b. HepG2 CAGA-GFP TGF-b/SMAD3 reporter, GFP fluorescence, 18 h; TGF-beta stimulated, 500 pg/mL final. Potency, µM (titrated, usually from 46.1 µM), for the others: at the top dose activity, negative = inhibition, hits mostly inhibitors. 410,000 compounds, 1.2% hits. AID 588855, 2011; further: potency means the concentration at half of the fitted maximal effect; on the % scale 0 is the no-effect control and ±100 the full control effect; nearly all actives have a fitted effect of over 65% in size
#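 First, reporter cells (HEPG2 CAGA-GFP) rested 2 h at 37 degrees C. Next, compounds were pinned in and TGF-beta added to 500 pg/mL final. After 18 h, GFP was imaged per cell and summed per well.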
# TDP1 cell noCPT = qHTS for Inhibitors of human tyrosyl-DNA phosphodiesterase 1 (TDP1): qHTS in cells in absence of CPT | Potency, µM (top dose mostly 46.2 µM), for the others: top-dose activity change, negative = growth inhibition, actives largely listed as inhibitors | AID 686978, 2013 | 420,000 compounds, 15% hits | DT40 Tdp1-/- hTDP1 cells, no CPT, ATP luminescence, 48 h; further: potency means the concentration at half of the fitted maximal effect; on the % scale 0 is the no-effect control and ±100 the full control effect; nearly all actives have a fitted effect of over 55% in size
#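 Chicken DT40 Tdp1-/- cells stably complemented with human TDP1 were seeded at 400 cells/well with DMSO in place of 20 nM camptothecin. After compound pinning, cells grew at least 48 hr at 37 °C; viability read by CellTiter-Glo luminescence.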
# HepG2 viability = qHTS for Inhibitors of TGF-b: Cytotox Counterscreen | HepG2 CAGA-GFP viability, ATP luminescence, 18 h | Potency, µM (doses to about 46.1 µM), without a hit: at the highest dose activity change, negative = cytotoxicity, usual class: cytotoxic | 410,000 compounds, 0.76% hits; further: potency means the concentration at half of the fitted maximal effect
#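 CellTiter-Glo luminescence gave cytotoxicity after 18 hours at 37 degrees C. The cells were HepG2 CAGA-GFP in 1% FBS DMEM, stimulated with 500 pg/mL TGF-beta after compound addition. %Activity was normalised to no-cell wells (complete cell-killing) and DMSO (no toxicity), and curves were fitted and classified.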
# TDP1 cell CPT = qHTS for Inhibitors of human tyrosyl-DNA phosphodiesterase 1 (TDP1): qHTS in cells in presence of CPT | chicken DT40 Tdp1-/-;hTDP1 cells + 20 nM CPT, ATP luminescence, 48 h | Potency, µM (doses to about 46.2 µM), for inactives: at the highest dose activity change, negative = growth inhibition, most hits filed as inhibitors | 420,000 compounds, 12% hits | AID 686979, 2013; further: potency means the concentration at half of the fitted maximal effect; on the % scale 0 is the no-effect control and ±100 the full control effect; nearly all actives have a fitted effect of over 55% in size
#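 Cell growth measured by CellTiter-Glo luminescence after a minimum 48 h, 37 C compound exposure with 20 nM CPT in Tdp1-knockout DT40 cells stably expressing hTDP1, seeded 400/well; qHTS titration format.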
# TDP1 block = qHTS Assay for Inhibitors of Tyrosyl-DNA Phosphodiesterase (TDP1) | recombinant TDP1, AlphaScreen DNA substrate cleavage | Potency, µM (highest dose often 130 µM), for the others: top-dose activity change, negative = inhibition, hits mostly inhibitors | 350,000 compounds, 0.28% hits; further: potency means the concentration at half of the fitted maximal effect; on the % scale 0 is the no-effect control and ±100 the full control effect; nearly all actives have a fitted effect of over 40% in size
# Target sequence (Q9NUW8 whole entry, looked up): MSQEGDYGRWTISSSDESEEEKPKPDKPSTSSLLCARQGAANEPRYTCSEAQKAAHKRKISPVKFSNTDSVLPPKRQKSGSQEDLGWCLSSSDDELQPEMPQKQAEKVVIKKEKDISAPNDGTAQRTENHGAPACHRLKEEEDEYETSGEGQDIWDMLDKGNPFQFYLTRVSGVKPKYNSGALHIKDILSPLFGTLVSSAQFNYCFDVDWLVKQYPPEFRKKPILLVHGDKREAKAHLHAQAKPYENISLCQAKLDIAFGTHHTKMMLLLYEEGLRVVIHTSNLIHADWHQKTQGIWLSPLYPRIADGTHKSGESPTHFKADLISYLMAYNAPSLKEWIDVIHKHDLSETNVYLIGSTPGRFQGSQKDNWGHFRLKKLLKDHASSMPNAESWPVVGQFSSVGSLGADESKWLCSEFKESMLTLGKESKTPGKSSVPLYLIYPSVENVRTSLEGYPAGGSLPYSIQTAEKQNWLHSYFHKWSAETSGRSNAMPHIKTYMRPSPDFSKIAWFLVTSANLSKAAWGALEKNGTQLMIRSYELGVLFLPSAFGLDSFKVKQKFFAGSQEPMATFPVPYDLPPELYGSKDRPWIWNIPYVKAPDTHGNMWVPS
#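 Compounds were preincubated with Tdp1 (1 nM final) for 15 min at room temperature before substrate (15 nM final) started a 5 min reaction; beads (10 ug/ml final) were then added for 10 min before AlphaScreen detection.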
# IL-1B inflam inh = qHTS for Inhibitors of Inflammasome Signaling: IL-1-beta AlphaLISA Primary Screen; 360,000 compounds, 4.7% hits; THP-1 LPS/ATP IL-1B secretion, AlphaLISA, 16 h; active compounds read low; activity change, % at 57.5 µM; in the data active means activity change below about -50%; inconclusive means mostly about -30% to -49%; further: on the % scale 0 is the no-effect control and ±100 the full control effect
#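 THP-1 cells pretreated 1 hr with compounds (up to 57.5 uM final), then stimulated with LPS (250 ng/mL final) plus ATP (1.25 mM final); secreted IL-1B measured by AlphaLISA after 16 hr, decreased signal indicating inhibition.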
# Starred values were filed as active, the others as inactive; u = inconclusive; x = not tested or not shown; [ ] = another dose, or the depositor's remark. Unless noted, the call rests on the fitted dose curve; in most records, active means well fitted curve in the direction sought with a large enough effect; inconclusive means small, poorly fitted or top-dose-only effect, or another doubt; inactive means no such curve, though single readings can be large; an effect the other way counts as inactive or inconclusive.
SMILES,TGFb SMAD3 inh,TDP1 cell noCPT,HepG2 viability,TDP1 cell CPT,TDP1 block,IL-1B inflam inh
Cc1cccc(OCC(=O)N/N=C\c2cn(C)c3ccccc23)c1,u,u,-75%,19%,6%,-2
Cc1cc(NC(=O)CSc2nc(-c3ccccc3C)nc3c2c(=O)n(C)c(=O)n3C)no1,-2%,-18%,12%,-18%,8%,x
Cc1ccc(S(=O)(=O)N2CCCC(C(=O)N(Cc3cccs3)C3CC3)C2)cc1 (configuration not stated),u,13µM*,-1%,13µM*,2%,-9
COc1cc(OC)c(NC(=O)Cc2c(C(=O)O)c(C)cn2C)cc1Cl,-13%,4%,-20%,-3%,8%,x
Cc1ccc(NC(=S)N(CCN2CCCCC2)Cc2ccco2)cc1,u,16µM*,1%,u,2%,u
Cc1ccc(N(C)S(=O)(=O)c2cccc(C(=O)NNC(=O)c3ccncc3)c2)cc1,0%,-15%,0%,-1%,5%,-7
O=C(N/N=C/c1cc2c(cc1Cl)OCO2)c1cccc(Br)c1,0%,16%,-4%,-13%,2%[56.1 µM],0
Cc1sc2ncnc(N3CCC(C(=O)Nc4cc(S(C)(=O)=O)ccc4Cl)CC3)c2c1C,-8%,18µM*,-16%,13µM*,-3%,u
O=C(O)CCn1c(SCCOc2ccccc2F)nc2ccccc21,-2%,12%,-6%,-4%,x,23
CCOC(=O)c1c(C)oc2c1c(/C=N/c1ccccn1)c(O)c1ccccc12,-4%,u,3%,u,0%,x
C[C@@]12C=Cc3occc3C1CC[C@@]13C[C@@H](CCC12)[C@@](O)(CO)C3 (some centres not stated),x,x,x,x,2%,x
Cc1ccc(NC(=O)c2ncn(CCCN3CCN(c4ccccn4)CC3)n2)cc1C,u,26µM*,-33%,u,x,-6
COc1cccc(NC(=O)CN2C(=O)c3cccc4cccc2c34)c1,-1%,-22%,-14%,-9%,3%,x
Cc1ccc(NCc2nnc(SCC(=O)Nc3ncc(C)s3)n2CC2CCCO2)c(C)c1 (configuration not stated),24%,u,-6%,-8%,7%,-10
CCOC(=O)c1c(C)oc2nc(C)nc(NCCCN3CCN(c4ccc(F)cc4)CC3)c12,-7%,21µM*,-13%,21µM*,3%,x
CCCC(=O)Oc1ccc2[nH]c(C(=O)c3cc4ccccc4[nH]3)cc2c1,-24%,u,-25%,u,x,x
CCS(=O)(=O)c1nc(S(=O)(=O)c2ccc(Cl)cc2)c(NCc2ccc(Cl)cc2)s1,-31%,u,-30%,u,0%,x
Cc1ccc(CNC(=O)Nc2ccccc2)n1C,5%,6%,-4%,3%,x,20
COc1cccc(NCc2cc(=O)oc3cc(-c4ccccc4)c(O)cc23)c1,-2%,18µM*,-23%,u,2%,u
Cc1cccc(C)c1NC(=O)C(c1ccccc1OC(F)(F)F)N1CCN(C)CC1 (configuration not stated),x,-26%,x,-28%,x,-16
CCc1ccc(-n2c(SCc3ccccc3F)nc3[nH]ncc3c2=O)cc1,u,16µM*,-109%,21µM*,9%,x
COc1cccc2c(Cl)c(CC=C(Cl)Cl)c(C)nc12,0%,-29%,-2%,-29%,-2%,-50*
CCN(CC)S(=O)(=O)c1ccc(Cl)c(C(=O)Nc2cc(C)nn2-c2ccccc2)c1,-4%,u,-10%,18µM*,4%,-18
CN1C(=CC=C2C=C(I)C(=O)C(I)=C2)C(C)(C)c2ccccc21,-12%,16µM*,-8%,18µM*,10%,10
O=C(Cn1sc2ccccc2c1=O)Nc1ccc(Br)cc1,u,2.3µM*,-48%,2.3µM*,x,-98*
SMILES,TGFb SMAD3 inh,TDP1 cell noCPT,HepG2 viability,TDP1 cell CPT,TDP1 block,IL-1B inflam inh
Cc1cccc(C)c1NC(=O)C(c1ccncc1)n1c(=O)c(-c2cc3ccccc3[nH]2)nc2ccccc21 (configuration not stated),x,21µM*,x,12µM*,x,-17
CC(C)CCN(C(=O)Nc1ccc(Cl)c(Cl)c1)C1CCN(C(C)C)CC1,u,15µM*,-99%,15µM*,5%,x
COC(=O)CC1Oc2ccc(F)cc2-n2cc(-c3ccc(Cl)cc3)nc21 (configuration not stated),u,4.1µM*,-48%,9.2µM*,6%,x
C(=NN=C1c2ccccc2-c2ccccc21)c1ccc2c(c1)OCO2,3%,-25%,-12%,u,x,-6
NC(N)=N/N=C(\N=Nc1ccccc1)c1ccc(Cl)cc1,-18%,13µM*,-57%,13µM*,x,-113*
C=C[C@@H]1c2ccccc2N(S(=O)(=O)c2ccc(C)cc2)[C@H](c2ccc(C(F)(F)F)cc2)C1(C#N)C#N,u,12µM*,9%,23µM*,1%,13
COc1cccc(NC(=O)CSc2nnc(NC(=O)c3ccco3)s2)c1,-18%,-20%,-32%,-1%,2%,0
COC(=O)c1c(-c2ccc(Cl)cc2)noc1N1CCN(c2ccc(OC)cc2)CC1,16%,26µM*,7%,23µM*,0%,x
O=C(N/N=C/c1cc(Br)cc([N+](=O)[O-])c1O)c1ccc(NC(=O)c2ccc(F)cc2)cc1,10%,15µM*,0%,23µM*,u,69
COc1cc(=O)n2c(c1C(=O)NCc1ccco1)CCN(Cc1ccc3nsnc3c1)CC2,x,-10%,x,-9%,x,x
CCc1ccc(-n2c(C)nc3cc(C(=O)NCCc4ccccc4)ccc32)cc1,u,u,-48%,21µM*,10%,x

# Assay outcomes deposited in PubChem BioAssay by National Center for Advancing Translational Sciences (NCATS).
